Common to all, as to settings: n = 1
The subject of assay [1] is T1, FAK.
T1 construct: gene PTK2

For assay [2], the system named is FER.
The test system of assay [3] is FES.
Assay [4] concerns FGFR1.
The test system of assay [5] is FGFR2.
Assay [6] relates to FGFR3.
Assay [7] concerns FGFR4.
The subject of assay [8] is FGR.
Assay [9] relates to FLT1.
Assay [10] deals with FLT3-autoinhibited.
Assay [11] deals with FLT3.
Assay [12] has as its system FLT4.
Assay [13] relates to FRK.
In assay [14] the test system is FYN.
The test system of assay [15] is GAK.
Assay [16] deals with T2, GCN2(Kin.Dom.2,S808G).
T2 construct: gene EIF2AK4

Assay [17] has as its system GRK1.
Assay [18] deals with T3, GRK2.
T3 construct: gene ADRBK1

The test system of assay [19] is T4, GRK3.
T4 construct: gene ADRBK2

Assay [20] relates to GRK4.
Where [21] appears, read: concentration: 1 μM, replicates: in singlicate.
Where [22] appears, read: concentration: 1 μM,replicates: in singlicate, 1 µM.

Several values for one entry are separate records, joined by “and”; a condition that tells them apart may be missing. Equal entries are not always repeated. Where two headings read alike, the source gives them in different places.
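Also: KINOMEscan kinase panel screen.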

For the compound `Cc1ccc(NC(=O)Nc2cccc(C(F)(F)F)c2)cc1` [GSK955403], the “%Inh” value came to 1% in assay [1] (1 µM); 0% in assay [2] (1 µM); 0% in assay [3] (1 µM); 1% in assay [4] (1 µM); 0% in [5] (1 µM); 5% in assay [6] (1 µM). The “%Inh” value came out at 0% in assay [7] (1 µM); 0% in [8] (1 µM); 23% in assay [9] (1 µM); 0% in [10] (1 µM); 59% in [11] (1 µM); 12% in assay [12] (1 µM). Besides, the “%Inh” value was 0% in assay [13] (1 µM); 0% in assay [14] (1 µM); 0% in assay [15] (1 µM); 0% in [16] (1 µM); 2% in assay [17] (1 µM); 0% in assay [18] (1 µM). Further, the “%Inh” value in assay [19] (1 µM) and in [20] (1 µM) was 0% each time.
`Cn1ccc2ncnc(Oc3cccc(C(=O)Nc4ccccc4)c3)c21`: the “%Inh” value in [1] (setting [21]) amounted to 5%; in [2] (setting [21]), 8%; in assay [3] (setting [21]), 4%; in [4] (setting [21]), 0%; in assay [5] (setting [21]), 0%; in assay [6] (setting [21]), 0%. Also, the “%Inh” value in [7] (setting [21]) is reported as 6%; in assay [8] (setting [21]), 5%; in assay [9] (setting [21]) it was 54%; in [10] (setting [21]) it was 15%; in assay [11] (setting [21]) it was 17%; in [12] (setting [21]), 0%. The “%Inh” value in assay [13] (setting [21]) is on record as 27%; in [14] (setting [21]), 8%; in assay [15] (setting [21]) it was 0%; in [16] (setting [21]) it was 14%; in [17] (setting [21]), 0%; in assay [18] (setting [21]) it was 0%. The “%Inh” value in [19] (setting [21]) amounted to 8%; in assay [20] (setting [21]), 3%.
As for `CSc1nn2c(=O)cc(N3CCOCC3)nc2n1Cc1cccc(C(F)(F)F)c1C` [GSK2363608], the “%Inh” value in assay [1] (setting [21]) is 0%; in assay [2] (setting [22]) it was 25% and 1%; in assay [3] (setting [21]), 0%; in assay [4] (setting [21]) it was 0%; in assay [5] (setting [21]), 0%; in [6] (setting [22]), 17% and 4%. Moreover, the “%Inh” value in assay [7] (setting [22]) was 5% and 14%; in assay [8] (setting [22]), 31% and 32%; in assay [9] (setting [22]), 26% and 10%; in [10] (setting [21]) it was 0%; in assay [11] (setting [21]), 0%; in assay [12] (setting [22]), 18% and 0%. Further, the “%Inh” value in assay [13] (setting [21]) is 0%; in assay [14] (setting [22]), 46% and 15%; in assay [15] (setting [22]), 100% and 0%; in [16] (setting [22]), 0% and 3%; in assay [17] (setting [21]) it was 0%; in assay [18] (setting [21]), 0%. Besides, the “%Inh” value is 0% and 20% in [19] (setting [22]); 0% and 8% in [20] (setting [22]).
Consider `Cc1c(Cn2ccn3c(=O)cc(N4CCOCC4)nc23)cccc1C(F)(F)F` [GSK2289044], for which the “%Inh” value in [1] (setting [21]) was 0%; in assay [2] (setting [21]), 7%; in assay [3] (setting [21]), 23%; in [4] (setting [21]), 0%; in [5] (setting [21]), 19%; in [6] (setting [21]), 28%. Moreover, the “%Inh” value in assay [7] (setting [21]) stood at 5%; in assay [8] (setting [21]) it was 14%; in assay [9] (setting [21]), 0%; in assay [10] (setting [21]), 0%; in assay [11] (setting [21]), 0%; in [12] (setting [21]), 0%. For the same compound, the “%Inh” value in [13] (setting [21]) turned out to be 0%; in assay [14] (setting [21]), 30%; in assay [15] (setting [21]) it was 10%; in [16] (setting [21]), 0%; in assay [17] (setting [21]) it was 0%; in assay [18] (setting [21]), 0%. The “%Inh” value in assay [19] (setting [21]) and in [20] (setting [21]) was 0% throughout.
As to `Fc1cc(Cl)ccc1Nc1ccnc2cc(-c3ccc(CN4CCCCC4)o3)ccc12` [GW560116], the “%Inh” value was determined as 0% in [1] (setting [21]); 5% in assay [2] (setting [21]); 0% in assay [3] (setting [21]); 0% in [4] (setting [21]); 0% in assay [5] (setting [21]); 0% in assay [6] (setting [21]). In addition, the “%Inh” value was 0% in assay [7] (setting [21]); 31% in assay [8] (setting [21]); 15% in assay [9] (setting [21]); 0% in assay [10] (setting [21]); 0% in [11] (setting [21]); 0% in [12] (setting [21]). Besides, the “%Inh” value in assay [13] (setting [21]) was 4%; in assay [14] (setting [21]), 18%; in assay [15] (setting [21]), 35%; in [16] (setting [21]), 0%; in assay [17] (setting [21]) it was 0%; in assay [18] (setting [21]), 0%. Moreover, the “%Inh” value in assay [19] (setting [21]) came to 18%; in assay [20] (setting [21]) it was 0%.
With `COc1ccc(C2=C(Nc3cccc(C(=O)O)c3)C(=O)NC2=O)cc1` [SB-390765], the “%Inh” value in assay [1] (setting [21]) was 13%; in [2] (setting [21]), 0%; in [3] (setting [21]), 21%; in assay [4] (setting [21]), 13%; in assay [5] (setting [21]), 13%; in assay [6] (setting [21]), 14%. The “%Inh” value is recorded as 0% in assay [7] (setting [21]); 6% in [8] (setting [21]); 4% in assay [9] (setting [21]); 17% in [10] (setting [21]); 23% in assay [11] (setting [21]); 15% in assay [12] (setting [21]). The “%Inh” value in assay [13] (setting [21]) worked out at 0%; in [14] (setting [21]), 0%; in [15] (setting [21]), 8%; in [16] (setting [21]) it was 0%; in assay [17] (setting [21]), 30%; in assay [18] (setting [21]), 0%. For the same compound, the “%Inh” value in [19] (setting [21]) is reported as 50%; in assay [20] (setting [21]), 14%.
On to `CS(=O)(=O)c1ccc(-c2nc3n(c2-c2ccncc2)CCC3)cc1` [SKF-105942], for which the “%Inh” value in [1] (setting [21]) turned out to be 0%; in assay [2] (setting [21]) it was 1%; in assay [3] (setting [21]) it was 22%; in assay [4] (setting [21]), 0%; in assay [5] (setting [21]), 0%; in assay [6] (setting [21]), 2%. For the same compound, the “%Inh” value was found to be 18% in assay [7] (setting [21]); 43% in assay [8] (setting [21]); 11% in assay [9] (setting [21]); 0% in assay [10] (setting [21]); 0% in [11] (setting [21]); 0% in assay [12] (setting [21]). The “%Inh” value in [13] (setting [21]) is 16%; in assay [14] (setting [21]), 12%; in assay [15] (setting [21]), 7%; in assay [16] (setting [21]), 9%; in assay [17] (setting [21]), 7%; in assay [18] (setting [21]), 0%. In addition, the figures for the “%Inh” value in assay [19] (setting [21]) and in assay [20] (setting [21]) were 24% and 23%, respectively.
With `Cl.NC(=O)c1cccc(Nc2nccc(Nc3ccc(Oc4cccc(Cl)c4)c(Cl)c3)n2)c1` [GW659008], the “%Inh” value in [1] (setting [21]) is listed as 0%; in [2] (setting [21]), 9%; in assay [3] (setting [21]), 0%; in assay [4] (setting [21]), 18%; in [5] (setting [21]) it was 0%; in [6] (setting [21]), 0%. Besides, the “%Inh” value worked out at 0% in assay [7] (setting [21]); 52% in [8] (setting [21]); 36% in [9] (setting [21]); 0% in [10] (setting [21]); 54% in assay [11] (setting [21]); 0% in assay [12] (setting [21]). Moreover, the “%Inh” value stood at 24% in assay [13] (setting [21]); 59% in assay [14] (setting [21]); 43% in assay [15] (setting [21]); 11% in assay [16] (setting [21]); 0% in [17] (setting [21]); 0% in assay [18] (setting [21]). Also, the “%Inh” value in assay [19] (setting [21]) came out at 18%; in assay [20] (setting [21]) it was 15%.
For `Cn1cncc1-c1ccc2ncnc(Nc3ccc(OCc4ccccc4)cc3)c2c1` [GW320571], the “%Inh” value amounted to 0% in [1] (setting [21]); 25% in assay [2] (setting [21]); 0% in assay [3] (setting [21]); 2% in assay [4] (setting [21]); 13% in [5] (setting [21]); 31% in assay [6] (setting [21]). Also, the “%Inh” value in [7] (setting [21]) amounted to 14%; in assay [8] (setting [21]), 15%; in assay [9] (setting [21]), 27%; in assay [10] (setting [21]) it was 0%; in assay [11] (setting [21]), 62%; in assay [12] (setting [21]), 6%. Further, the “%Inh” value in [13] (setting [21]) is reported as 8%; in assay [14] (setting [21]), 12%; in assay [15] (setting [21]) it was 0%; in assay [16] (setting [21]), 0%; in assay [17] (setting [21]), 8%; in assay [18] (setting [21]), 7%. Besides, the “%Inh” value in assay [19] (setting [21]) and in [20] (setting [21]) was 0% each time.
With `Cl.c1ccc(-c2n[nH]cc2-c2ccnc(-c3ccc(CN4CCOCC4)cc3)c2)nc1` [GW776245], the “%Inh” value in assay [1] (setting [21]) came to 31%; in assay [2] (setting [21]) it was 3%; in assay [3] (setting [21]), 3%; in assay [4] (setting [21]), 0%; in assay [5] (setting [21]) it was 15%; in assay [6] (setting [21]), 20%. Besides, the “%Inh” value in assay [7] (setting [21]) was 1%; in assay [8] (setting [21]) it was 22%; in assay [9] (setting [21]), 26%; in assay [10] (setting [21]), 0%; in assay [11] (setting [21]), 0%; in assay [12] (setting [21]), 14%. The “%Inh” value in [13] (setting [21]) came out at 0%; in assay [14] (setting [21]), 0%; in assay [15] (setting [21]) it was 46%; in assay [16] (setting [21]) it was 0%; in assay [17] (setting [21]), 37%; in assay [18] (setting [21]), 0%. For the same compound, the “%Inh” value was determined as 0% in assay [19] (setting [21]) and 31% in assay [20] (setting [21]).
Consider `COc1ccc(CNC(=O)NC2CCN(c3ccnc(Nc4cc(OC)c(OC)c(OC)c4)n3)C2)cc1` (stereo not shown) [GSK1379748], for which the “%Inh” value in [1] (setting [21]) worked out at 0%; in assay [2] (setting [21]), 0%; in assay [3] (setting [21]) it was 7%; in assay [4] (setting [21]) it was 0%; in assay [5] (setting [21]), 2%; in [6] (setting [21]) it was 9%. The “%Inh” value in assay [7] (setting [21]) came to 15%; in [8] (setting [21]), 14%; in assay [9] (setting [21]) it was 20%; in assay [10] (setting [21]) it was 3%; in assay [11] (setting [21]), 71%; in assay [12] (setting [21]), 26%. For the same compound, the “%Inh” value in [13] (setting [21]) turned out to be 5%; in assay [14] (setting [21]) it was 22%; in [15] (setting [21]) it was 16%; in assay [16] (setting [21]), 0%; in assay [17] (setting [21]), 0%; in assay [18] (setting [21]), 0%. For the same compound, the “%Inh” value was 40% in [19] (setting [21]) and 0% in assay [20] (setting [21]).
